# Hit rate of the full screen: of about 190,000 compounds, about 930 (0.49%) were called active. The list shows a part of the results. Results with a measured potency or affinity are listed apart. Values without a mark were called inactive.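 How the source made its calls: active means z-score of insulin promoter reporter brightness in nuclei below -3 at 5 µM, with at least 500 cells counted; inconclusive means wells with under 500 cells, flagged as toxic or sparse; inactive means the rest.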
# Experiment: insulin promoter down-regulators in MIN6 cells, imaging, high-content screening, mouse beta cells (AID 1628)
# Conditions: MIN6 insulin promoter GFP reporter, at 5 µM, active compounds read low
row,SMILES,z-score
1,COc1cccc2c(=O)n(CC(=O)Nc3cccc(F)c3)ccc12,3.43
2,CC(C)CCNC(=S)Nc1ccc([N+](=O)[O-])cc1,-5.03 (active)
3,CCn1cc(C(=O)O)c(=O)c2cc(F)c(N3CCN(C)CC3)cc21,-0.61
4,Cc1sc2nc(C3CC3)nc(NCCNS(=O)(=O)c3ccccc3)c2c1C,-0.22
5,O=C(c1ccc2c(c1)OCO2)N1CCN(c2ccccn2)CC1,-5.54 (active)
6,COc1cccc(OC)c1OCCN(C)C,3.98
7,CCC(=O)Nc1ccc(C(=O)Cn2ncc(Cl)c(Cl)c2=O)cc1,-3.05 (active)
8,O=C(NCCCN1CCN(Cc2ccccc2)CC1)C1CCN(c2nnc(-n3cccc3)s2)CC1,-4.79 (active)
9,CC(C)CNC(=O)CSc1nnc(-c2cccc(S(=O)(=O)N3CCCCC3)c2)o1,4.75
10,COC(=O)c1c[nH]n2c(=O)c(Cc3ccc(F)cc3Cl)c(C)nc12,3.42
11,CC1(C)CCc2c([nH]c3ccccc3c2=O)O1,0.3
12,COC(=O)c1ccccc1NC(=S)N1CCC(N2CCCCC2)CC1,1.65
13,Nc1ccc2c(c1)Cc1cc([N+](=O)[O-])ccc1-2,7.76
14,c1ccc2c(c1)oc1c(N3CCN(Cc4ccc5c(c4)OCO5)CC3)ncnc12,-6.44 (active)
15,CCOC(=O)C1=C(C)NC(=O)NC1c1ccc(N2CCC(c3ccccc3)=N2)cc1 (stereo not given),4.29
16,CCOC(=O)N1CCC(N2Cc3cccc(C(=O)N4CCN(c5cccc(C)c5C)CC4)c3C2=O)CC1,2.62
17,CNC(=O)C1CC(=O)N/C(=N/N=C(\C)c2cccs2)S1 (stereo not given),3.72
18,CCN1/C(=C/C=C/c2oc3ccc4ccccc4c3[n+]2CC)Oc2ccc3ccccc3c21,17
19,O=C(NCCCCc1ccccc1)c1ccc(Br)o1,1.07
20,Nc1c(C(=O)c2ccccc2)sc2nsc(SCCN3CCCC3)c12,6.03

row,SMILES,z-score
1,c1ccc(Cn2nnnc2C(c2ccccc2)N2CCN(c3nc4ccccc4s3)CC2)cc1 (stereo not given),-3.45 (active)
2,CN1/C(=C\C=C(/C#N)C(=O)Nc2ccccc2F)C(C)(C)c2ccccc21,7.42
3,CCc1c(C)nc2ncnn2c1N1CCC(C(=O)NCc2cccc(OC)c2)CC1,-5.78 (active)
4,O=C(O)CCCCCN1C(=O)/C(=C\c2ccc(-c3ccc(Cl)cc3)o2)SC1=S,4.23
5,O=[N+]([O-])c1ccc(N/N=C/c2cn(Cc3ccc(F)cc3)c3ccccc23)nc1,4.69
6,CC(C)c1ccc(/C=N/NC(=O)c2cccc(Cl)c2)cc1,-3.75 (active)
7,O=C(Nc1ccc(N2CCN(C(=O)c3ccccc3)CC2)c(Cl)c1)c1ccc(Br)o1,-3.01 (active)
8,CCNc1nc(N2CCCC2)nc(N2CCCC2)n1,-3.04 (active)
9,C=CCN1C(=O)/C(=C/C=C2/N(CC)c3ccc(S(=O)(=O)N(C)C)cc3N2CC)SC1=S,17.1
10,CC(C)c1cccc(O)c(=O)c1,-0.46
11,Cc1cccn2c(=O)c(/C=C3\SC(=S)N(CC(C)C)C3=O)c(NCCCOC(C)C)nc12,12.1
12,CCOC(=O)c1c(C)nc2c(c1C)c(=O)oc1ccccc12,0.62
13,O=c1[nH]c2ccc(NS(=O)(=O)c3ccc([N+](=O)[O-])cc3)cc2[nH]1,2.55
14,CN(C)C(=O)C1C2NC(=S)N(c3cccc(Cl)c3)C1(C)Oc1ccc(Cl)cc12 (stereo not given),3.51
15,CCn1nnc2sc3c(c2c1=O)CCC(C)C3 (stereo not given),3.59
16,CS(=O)(=O)ON=C1CCN(S(=O)(=O)c2ccccc2)CC1,3.51
17,O=c1ccc(NS(=O)(=O)c2ccccc2)cn1Cc1ccc(Cl)c(Cl)c1,4.35
18,CC(C)N1CCc2c(sc(NC(=O)c3ccc(S(=O)(=O)N4CCc5ccccc54)cc3)c2C(N)=O)C1,4.91
19,CC(C)(C)C(=O)c1sc2nc(-c3cccs3)cc(C(F)(F)F)c2c1N,13.8
20,CN(C)c1ccc(/C=C/C(O)=C2/C(=O)N(C)C3(C)CC2c2ccccc2O3)cc1 (stereo not given),3.04

row,SMILES,z-score
1,c1ccc(CCNc2c3c(nc4ncnn24)CCC3)cc1,-3.18 (active)
2,O=C(COC(=O)c1cccs1)NC1CCCCC1,-5.3 (active)
3,COCCCn1cc(C(=O)c2cc(Br)ccc2O)cc(C#N)c1=O,2.45
4,Cc1c(C(=O)O)cccc1-c1ccc(/C=C2/NC(=O)N(c3ccccc3)C2=O)o1,3.88
5,CCCNc1nc2c(c(=O)n(C)c(=O)n2C)n1CCc1ccccc1,-5.56 (active)
6,CN(C)S(=O)(=O)Oc1cccc(C(=O)Nc2ccc([N+](=O)[O-])cc2)c1,3.38
7,Cc1oc(C)c2c(=O)ccc3c(c12)OC(N)=C(C#N)C3c1ccccc1 (stereo not given),6.6
8,COC(=O)c1c(NC(=O)c2ccc(C)c(S(=O)(=O)Nc3ccccc3C)c2)sc2c1CCCC2,-3.01 (active)
9,Fc1ccc(-c2nnc3ccc(N4CCc5ccccc5C4)nn23)cc1,-3.5 (active)
10,COc1ccc(Cl)cc1NC(=O)C1(c2cccs2)CCOCC1,3.78
11,COc1cnc(-c2ccccn2)nc1NC(C)C,-4.73 (active)
12,CCC(C)(C)C1CCc2c(sc(NC(=O)c3cccs3)c2C(N)=O)C1 (stereo not given),-3.17 (active)
13,CC(=O)c1ccc2cccc3c2c1N=CN3C,3.38
14,CCN(CC)CCCC(C)Nc1c2ccc(Cl)cc2nc2ccc(OC)cc12 (stereo not given),12.4
15,COc1ccc(CCNc2oc(COc3ccccc3Cl)nc2C#N)cc1OC,-3.1 (active)
16,CCN(CC)c1ccc(/C=C/C(=O)c2ccc(Br)cc2)cc1,8.04
17,Cc1ccc(S(=O)(=O)c2nc(-c3cccs3)oc2NCCCN(C)C)cc1,-5.47 (active)
18,CC(=O)Nc1ccc(C(=O)N/N=C/c2cc(Br)cc(Br)c2O)cc1,-3.57 (active)
19,O=c1cc2oc3cc(O)c(O)cc3c(-c3ccccc3O)c-2cc1O,15.3
20,Cc1c(C(=O)N2CCOCC2)[nH]c2c1C(=O)CC(c1ccccc1Cl)C2 (stereo not given),-3.07 (active)
